Compounds with a hit are over-represented: about 3.4% of the library has one in this group of screens.
FBW7 act – human FBW7 E3 ligase activation, primary screen. Q969H0. AlphaScreen FBW7–phospho-cyclin E peptide binding, activator screen. normalized activity (activation), % at 26.1 µM. actives 0.13% (n = 650,000). AID 1259310; in the data active = normalized activity above about 1.9%;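 note: purified mutant Fbw7 with reduced substrate affinity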
MITF inh – human MITF inhibition, primary screen; AlphaScreen MITF homodimerization, bead proximity signal; inhibition, % at 2.6 µM; O75030; actives 0.91% (n = 650,000); in the data active = inhibition above about 50%
GPR151 activ – activates the human receptor GPR151. activation, % at 11.2 µM. Q8TDV0. actives 1% (n = 650,000). PathHunter beta-arrestin GPR151 cells, luminescence; in the data active = activation above about 4.9%
Target sequence (Q8TDV0 whole entry, looked up): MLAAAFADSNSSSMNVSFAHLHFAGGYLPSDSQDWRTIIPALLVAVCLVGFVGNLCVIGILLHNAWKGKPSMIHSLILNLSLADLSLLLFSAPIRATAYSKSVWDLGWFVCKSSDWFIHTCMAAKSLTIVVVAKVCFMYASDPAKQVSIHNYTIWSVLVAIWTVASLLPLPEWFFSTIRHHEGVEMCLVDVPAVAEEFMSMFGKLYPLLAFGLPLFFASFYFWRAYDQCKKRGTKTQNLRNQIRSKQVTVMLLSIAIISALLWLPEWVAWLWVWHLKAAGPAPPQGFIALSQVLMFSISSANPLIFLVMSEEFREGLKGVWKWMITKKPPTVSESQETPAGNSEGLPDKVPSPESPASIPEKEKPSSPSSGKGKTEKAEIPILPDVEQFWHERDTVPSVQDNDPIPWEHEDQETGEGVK
TEAD-YAP block – TEAD-YAP interaction inhibition | HEK-TIYL cells, TEAD-Gal4/YAP UAS-luciferase luminescence | inhibition, % at 9.12 µM | actives 1.4% (n = 640,000) | AID 1259422; in the data active = inhibition above about 32%
Large screens that a line does not name were inactive.

CC(C)[C@H](Cn1nc(-c2ccc(F)c(F)c2)ccc1=O)NC(=O)c1ccco1	none
NC(=O)[C@@H]1CCCN1C1CCN(c2cccc(NC(=O)CCCc3ccccc3)c2)CC1	TEAD-YAP block 39
O=C(N/N=C/c1ccc2c(c1)OCO2)C(=O)NC1CC1	none
O=C(O)CCN1C(=O)/C(=C/c2cccc(O)c2)SC1=S	none
COc1cc2[nH]c(=S)nc(Nc3ccncc3)c2cc1OC	none
COc1ccc(CN2CCN(c3ccccn3)CC2)c(OC)c1OC	none
COC(=O)c1ccc2nc(Nc3nc4c(OC)cccc4s3)sc2c1	TEAD-YAP block 73
COC(=O)CNC(=O)c1ccc(Cl)c([N+](=O)[O-])c1	none
CN(C)CCNC(=O)c1ccc(Sc2ccccc2Cl)c([N+](=O)[O-])c1	none
Cc1cccc(C(=O)Nc2ncc([N+](=O)[O-])s2)c1	TEAD-YAP block 54.6
N#Cc1ccc(-c2cnc3ccc(NCCc4ccccn4)nn23)cc1	TEAD-YAP block 63
CC(=O)Nc1ccc(C2=N/C(=C/c3ccc(OCc4ccccc4)cc3)C(=O)O2)cc1	TEAD-YAP block 43
COc1cccc(-n2nc(C(=O)NCCc3ccc(OC)c(OC)c3)c3ccccc3c2=O)c1	TEAD-YAP block 36
COCCN=c1scc(-c2ccccc2)n1/N=C1\CCc2ccccc21	TEAD-YAP block 71.7
CC(C)(C)n1nc2c(c1NC(=O)c1cccc(F)c1)CSC2	none
CCC(=O)Nc1ccc(-c2cn3ccccc3n2)cc1	TEAD-YAP block 39.6
COc1ccc(OCCCCOc2ccc([N+](=O)[O-])cc2)cc1	none
OCCC1CCCCN1c1ccnc2c(-c3cccc(Cl)c3)cnn12 (configuration not stated)	TEAD-YAP block 90
N#Cc1ccccc1Cn1nc(-c2cccc3ncccc23)oc1=O	TEAD-YAP block 53
Cc1ccc(-c2cnn3c(N4CCC[C@H]4CO)ccnc23)cc1	TEAD-YAP block 96
COc1cc(/C=c2\sc3nc(-c4ccc(Cl)cc4)nn3c2=O)ccc1OCCC(C)C	none
O=C(Nc1ccnc2ccccc12)c1ccc(Br)cc1	TEAD-YAP block 60
O=C1CC(N(Cc2ccc(F)cc2)C(=O)Nc2ccccc2)C(=O)N1c1ccc(F)cc1 (configuration not stated)	none
O=C(/C=C/c1ccco1)Nc1nnc(Cc2ccc(F)cc2)s1	TEAD-YAP block 55.4
O=C1Nc2ccccc2/C1=N\N=C1/SCC(=O)N1c1ccc(O)cc1	TEAD-YAP block 50
COc1cccc(C(=O)Nc2ccc(O)c(C)c2)c1	TEAD-YAP block 84.0
CC(=O)c1cccc(-c2nc(Nc3ccc(N4CCOCC4)cc3)c3ncn(Cc4ccc(C(F)(F)F)cc4)c3n2)c1	none
O=C(NCC1CCC2(CCN(Cc3ccccc3)CC2)O1)c1ccc(-n2cccn2)cc1 (configuration not stated)	none
CCOc1ccc(C(=O)O/N=C(\N)c2ccccn2)cc1	TEAD-YAP block 91
COc1ccc(-c2cn3nc(N4CCCC(C(=O)N5CCCCCC5)C4)sc3n2)cc1 (configuration not stated)	TEAD-YAP block 45
Clc1ccc(-n2ncc3c(N4CCN(c5ccc(Cl)c(Cl)c5)CC4)ncnc32)cc1	none
COc1ccccc1Nc1nc(-c2ccncc2)cs1	none
CCC(=O)N1c2ccccc2-c2nnc(SC)nc2OC1c1ccc(-c2ccc(F)cc2)o1 (configuration not stated)	none
S=c1nc2c(n[nH]1)c1ccccc1n2Cc1ccccc1	none
COCc1cc(C)c2c(N)c(C(=O)c3ccc(C)cc3C)sc2n1	FBW7 act 3.7
COc1cc(-c2nc(Nc3ccc(Cl)cc3)c3ccccc3n2)cc(OC)c1OC	none
COc1ccc(-c2nc3cc(C(C)C)ccc3o2)cc1N	TEAD-YAP block 66
CCN1CCN(c2ncnc3c(-c4ccc(OC)cc4)nsc23)CC1	none
C=CCc1cc(OC)ccc1OCCN1CCCCC1	none
CCOC(=O)c1ccc(NC(=S)Nc2cccc(OC)c2)cc1	TEAD-YAP block 62
CC(=O)[C@]1(O)Cc2c(O)c3c(c(O)c2[C@@H](O[C@H]2C[C@H](N)[C@H](O)[C@H](C)O2)C1)C(=O)c1ccccc1C3=O	none
O=C(CSc1nc2c(sc(=S)n2-c2ccccc2)c(=O)n1-c1ccccc1)NC1CCCCC1	none
Cc1ccc(-c2ncn(-c3ccc(Nc4nccc(-c5ccc(N)nc5)n4)cc3)n2)cn1	FBW7 act 5.4, TEAD-YAP block 41
CC(=O)Nc1ccc(Nc2nc(-c3c(C)nc4sccn34)cs2)cc1	TEAD-YAP block 48
COc1ccc(N2CCN(c3ncnc4sc(C(=O)N5CCN(Cc6ccc7c(c6)OCO7)CC5)c(C)c34)CC2)cc1	none
OCCC1CCCCN1c1ccnc2c(-c3ccccc3F)cnn12 (configuration not stated)	TEAD-YAP block 63
CC(=O)c1cccc(-c2nc(NCCN3CCOCC3)c3ncn(-c4ccccc4)c3n2)c1	TEAD-YAP block 66
Cc1ccc(Nc2nc(-c3cccs3)cs2)nc1	TEAD-YAP block 56
Cc1cc(C(=O)N2CCOCC2)c(C)o1	none
COc1cc(C(=O)NN=C2CCCCCC2)cc(OC)c1OC	TEAD-YAP block 60
Cc1cc(/C=N/O)c(O)c(/C=N/O)c1	none
Cc1ccc2ccc(C(Nc3ccccn3)c3cccc(O)c3)c(O)c2n1 (configuration not stated)	none
CCCNc1cc(Nc2ncccn2)nc(N)n1	none
CCCCC[C@H](O)/C=C/[C@H]1C2COC(C2)[C@@H]1C/C=C/CCCC(=O)O (some centres not stated)	none (no result: FBW7 act, TEAD-YAP block)
CCOC(CNC(=O)c1c[nH]c2ccc(S(=O)(=O)N3CCc4ccccc43)cc2c1=O)OCC	none
O=C(/C=C/Nc1ccccc1Br)c1ccccc1	TEAD-YAP block 83
COc1ccc(OC)c(NC(=O)Cc2noc3ccc(C)cc23)c1	none
CN(C)c1ccc(C(=O)c2ccc(N(C)C)c3ccccc23)cc1	TEAD-YAP block 50
Cc1ccc(S(=O)(=O)N2CCN(Cc3cccc4ccccc34)CC2)cc1	none
NC(=O)c1ccccc1Nc1cc(NC(=O)Cc2ccc(F)c(F)c2)ncc1C(F)(F)F	TEAD-YAP block 92.1
Cc1nc2sccn2c1-c1csc(Nc2ccc(Br)cc2)n1	TEAD-YAP block 49.5
COc1ccc(C2=Nn3c(nnc3-c3cccc(F)c3)SC2)cc1	TEAD-YAP block 64
CCCNc1nc(-c2ccc(C(N)=O)cc2)nc2c1ncn2-c1ccccc1	TEAD-YAP block 52
COC(=O)CCCCCNC(=O)COc1ccc(Cl)cc1Cl	TEAD-YAP block 69.1
Cc1cc(C)nc(Sc2ccc3nsnc3c2[N+](=O)[O-])n1	none
Cc1ccc(C)c(N2C(=O)C3CC=C(Cl)CC3C2=O)c1 (configuration not stated)	none
COc1ccc(-n2nc3ccc(O)cc3n2)cc1	TEAD-YAP block 65
COc1ccc(N(C)S(=O)(=O)c2cccc3cccnc23)c(OC)c1	TEAD-YAP block 39.0
